Source: PubChem
Tg IFNy HTS – T. gondii growth inhibition with IFN-gamma, primary screen, cell-based | AID 1259416, 2018 | 3.8% of 69,000 active | Toxoplasma gondii growth in IFN-gamma-treated host cells; hits give low values | activity change, negative = inhibition, % (test concentration not listed); in the data active means activity change below about -70%, passing the limit was not always enough;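 further: host cells are HeLa cells infected with Toxoplasma gondii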
Of the large screens only hits and unclear results are named; the others gave an inactive call. Only a selection was taken, and hits are over-represented in it overall.

CCCC#Cc1ccc2c(c1)O[C@H](CN(C)Cc1ccccn1)[C@@H](C)CN([C@H](C)CO)S2(=O)=O	none
CN1C(Cn2cccn2)CC2CN(CC3CCOC3)CCC21 (stereo not drawn)	none
COc1ccc(-n2nnc(C(C)=O)c2NCc2ccco2)cc1	none
COc1ccc(S(=O)(=O)Nc2ccc3c(c2)OC[C@@H](C)N(Cc2cc(F)ccc2F)C[C@@H](C)[C@H](OC)CN(C)C3=O)cc1	Tg IFNy HTS -90
Cc1ccc(-c2ccc([C@@H]3[C@@H]4CN(Cc5ccccc5F)C[C@H]3N4)cc2)cc1	Tg IFNy HTS -73.1
O=C(NCc1sccc1COc1ccc(Cl)cc1)Nc1cccc(C(F)(F)F)c1	none
C=C1/C(=C\C=C2\CCC[C@]3(C)[C@@H]([C@H](C)CCCC(C)C)CC[C@@H]23)C[C@@H](O)C[C@@H]1O	none
CN(C)CCOCC1CN(C(=O)C2CCOC2)Cc2ccnn2C1 (stereo not drawn)	none
COCC1CN(C(=O)c2cc(C)on2)Cc2nnn(CC3CC3)c21 (stereo not drawn)	none
O=C(Nc1ccc(Br)cc1)C1CC(c2c(F)cccc2Cl)=NO1 (stereo not drawn)	none
CCCN(C)C[C@H]1Oc2cc(/C=C/c3ccccc3)ccc2S(=O)(=O)N([C@H](C)CO)C[C@H]1C	Tg IFNy HTS -92
COc1ccc(C)cc1NC(=O)Nc1ccc(-c2nc(-c3cccc(Br)c3)co2)cc1	none
COCC1c2c(cnn2CC2CCOCC2)CCN1C(=O)c1ccco1 (stereo not drawn)	none
O=C(NCCc1csc(-c2ccc(Cl)cc2)n1)c1ccccc1C(F)(F)F	none
COC(=O)c1coc(CN2C[C@H]3CC=C(C)C[C@H]3C2)n1	none
CCOc1cccc(C2c3[nH]c4ccccc4c3CCN2C(=O)c2ccc(OC)c(OC)c2)c1 (stereo not drawn)	Tg IFNy HTS -89
C[C@@H]1CCCCO[C@@H](CN(C)S(=O)(=O)c2ccccc2)[C@H](C)CN([C@@H](C)CO)C(=O)c2cc(NC(=O)Nc3ccc4c(c3)OCO4)ccc2O1	none
c1ccc(-n2nccc2-c2nccn2CCn2cccn2)cc1	none
COc1ccc(C2(NCc3ccc4cc(OC)ccc4n3)CCCC2)cc1	none
CC(C)NC(=O)N1CCN(CC2CC2)CC2(CNC(=O)C2)C1 (stereo not drawn)	none
O=C(c1cccc2ccnn12)N1C[C@@H]2[C@H](C1)[C@H]1CC[C@@H]2O1	none
Cc1nccn1CCCN1CCC2(CCCO2)CCC1=O (stereo not drawn)	none
O=C(NCCc1csc(-c2ccc(F)cc2)n1)C12CC3CC(CC(C3)C1)C2	none
CC1=C(C(=O)NC2CCN(Cc3ccccc3)CC2)C2(CCCCC2)OC1=O	none
CC(C(=O)NCc1ccccc1-n1ccnc1)n1cc(Cl)cn1 (stereo not drawn)	none
Cc1ccc(F)cc1NC(=O)c1nnn(Cc2nc(-c3ccc(OC(C)C)cc3)oc2C)c1C	none
CCCCN(CC)C(=O)c1cc2cccnc2n(Cc2ccccc2)c1=O	none
CCOC1C2CCC1N(C(=O)c1ccc(C)nc1)C2 (stereo not drawn)	none
CN(C(=O)CSc1ccc(C(F)(F)F)cn1)c1c2c(nn1C)CCCC2	none
Cc1cc(C)c2c(n1)nn1c(N3CCCC(O)C3)cc(C)nc21 (stereo not drawn)	none
OC[C@H]1O[C@@H](n2cnc3c(NCc4ccco4)ncnc32)[C@H](O)[C@@H]1O	Tg IFNy HTS -83
Cc1cc(C(=O)Nc2ccc3c(c2)C(=O)N(C)[C@@H]2CC[C@@H](CC(=O)O)O[C@H]2CO3)no1	none
NCC1Cc2cc(-c3ccc(Cn4ccnc4)cc3)cc(F)c2O1 (stereo not drawn)	none
Cc1ccccc1CN1C[C@@H]2c3nc(N4CCCC(C)C4)ncc3CS(=O)(=O)[C@H]2C1 (stereo partly drawn)	Tg IFNy HTS -86.2
CCCc1cc(C(=O)N2CCCC(c3[nH]c4c(C)cccc4c3-c3ccncc3)C2)no1 (stereo not drawn)	Tg IFNy HTS -116
COc1ccc(Cc2nc3ccccc3n2CCCOc2ccccc2OC)cc1OC	Tg IFNy HTS -97
CC1(C)C(=O)N=C2c3ccccc3C(=O)C(=O)C21 (stereo not drawn)	Tg IFNy HTS -88
CC(C)COC(=O)c1nc(Cl)c(Cl)c(N)c1Cl	Tg IFNy HTS -96
COc1ccc2c(c1)O[C@H]1c3ccc(OC)cc3OC[C@@H]21	none
O=C(Nc1ccc2c(c1)CCC2)C1CC(=O)N(CCc2c[nH]c3ccc(Cl)cc23)C1 (stereo not drawn)	Tg IFNy HTS -111
Cc1nc2ccccc2n1C(C)C(=O)N1CCN(c2nccs2)CC1 (stereo not drawn)	none
Cc1c(C)n(C(=O)CSc2nnc(-c3ccccc3)o2)c2ccccc12	none
CCc1ccc(CNC(=O)Cn2ncc3c(N4CCCCCC4)ncnc32)cc1	Tg IFNy HTS -92
CC(C)C1N=C2c3ccccc3N=C(SCc3ccc(C(C)(C)C)cc3)N2C1=O (stereo not drawn)	none
COc1ccc(CN2C(=O)N(C)C3(CCN(Cc4cccn4-c4ccccn4)CC3)C2=O)cc1	none
CCC(=O)N1CCC2(CC1)C(=O)Nc1ccc(C(=O)NC3CC3)cc12	none
Cc1cccc(C(=O)Nc2nc(-c3ccccc3)c(-c3ccccc3)s2)c1	Tg IFNy HTS -72
COc1cccc(-c2nc(Cn3nnc(C(=O)Nc4ccccc4F)c3C)c(C)o2)c1OC	none
Cc1cc(-c2ccc(=O)n(C3CCN(C(=O)C4CCC4)CC3)n2)c(C)o1	none
Cc1ccc(-c2nc(Cn3nnc(C(=O)Nc4ccccc4C)c3C)c(C)o2)cc1	Tg IFNy HTS -88.5
C=CCN(Cc1ccccc1OC)C(=O)c1ccoc1C	none
O=c1[nH]nc(-c2cc3c(s2)CCCC3)o1	Tg IFNy HTS -100
Cc1nc(CN2CCC(N(C)C)CC2C(=O)O)cs1 (stereo not drawn)	none
CCOc1cccc(C2c3[nH]c4ccccc4c3CCN2C(=O)c2cccs2)c1 (stereo not drawn)	none
CC(C)Cc1cc(C(=O)N(Cc2ccccn2)CC2CCCO2)n(C)n1 (stereo not drawn)	none
O=C1CN(C(=O)c2noc3c2CCCC3)CC(OCc2cccnc2)CN1CC1CCOCC1 (stereo not drawn)	none
Cc1cccc(CC(=O)NCCc2csc(-c3ccc(F)cc3)n2)c1	none
CO[C@H]1CN(C)C(=O)c2cc(NC(=O)c3nc4ccccc4s3)ccc2OC[C@H](C)NC[C@H]1C	Tg IFNy HTS -111
O=C(O)Cc1sc(-c2ccc(Br)cc2)nc1-c1ccc(Br)cc1	none
